RGS8-Gao = modulates binding of RGS8 to human Galphao. P09471. multiplexed bead flow cytometry; actives lie on both sides. response (percent of control binding), % at 10 µM. 220,000 compounds, 0.34% hits. AID 1423; in the data active = response below about 60% or above about 140%; inactive = in between;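 also: Galphao activated as the GDP aluminium fluoride complex binding bead-coupled RGS8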
Target sequence (P09471 whole entry, looked up): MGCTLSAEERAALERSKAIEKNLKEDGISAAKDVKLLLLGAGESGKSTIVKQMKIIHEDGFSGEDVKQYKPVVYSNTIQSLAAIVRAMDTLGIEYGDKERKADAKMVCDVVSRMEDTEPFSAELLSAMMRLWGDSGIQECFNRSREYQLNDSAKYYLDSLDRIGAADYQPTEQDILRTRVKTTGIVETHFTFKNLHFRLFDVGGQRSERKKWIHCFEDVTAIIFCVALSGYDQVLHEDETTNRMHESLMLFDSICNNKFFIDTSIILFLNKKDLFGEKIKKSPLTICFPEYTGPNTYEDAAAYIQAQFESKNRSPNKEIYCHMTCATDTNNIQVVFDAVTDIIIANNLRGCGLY
RGS4-Gao reg = human RGS4-Galphao interaction regulation; P09471; Multiplexed bead flow cytometry, RGS4-Galphao binding; actives lie on both sides; binding response (% of control), % at 10 µM; 220,000 compounds, 0.33% hits; AID 1415; in the data active = binding response below about 49% or above about 150%; inactive = in between;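 also: fluorescent Galphao activated with aluminum fluoride binding bead-coupled RGS4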
RGS7-Gao = human RGS7-Galphao interaction regulation; P09471; binding response (% of control), % at 10 µM; 220,000 compounds, 0.35% hits; Multiplexed bead flow cytometry, RGS7-Galphao binding; actives lie on both sides; in the data active = binding response below about 49% or above about 150%; inconclusive = no clear call, values can overlap the other calls; inactive = in between;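 also: fluorescent Galphao held in activated GDP-AlF4 state binding bead-coupled RGS7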
Avidin bead fluor = avidin bead compound fluorescence profile; Avidin beads, compound fluorescence 488/530 nm, flow cytometry; hits give high values; fluorescence (KMESF) at 10 µM; 220,000 compounds, 0.38% hits; AID 1775; in the data active = fluorescence above about 47
RGS16-Gao = regulators of human RGS16-Galphao interaction; O15492+P09471; bead-based flow cytometry RGS16-Galphao binding, fluorescence; actives lie on both sides; binding response (% of control), % at 10 µM; 220,000 compounds, 0.38% hits;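 also: Galphao activated by GDP with aluminum fluoride before binding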
Target sequence (O15492 whole entry, looked up): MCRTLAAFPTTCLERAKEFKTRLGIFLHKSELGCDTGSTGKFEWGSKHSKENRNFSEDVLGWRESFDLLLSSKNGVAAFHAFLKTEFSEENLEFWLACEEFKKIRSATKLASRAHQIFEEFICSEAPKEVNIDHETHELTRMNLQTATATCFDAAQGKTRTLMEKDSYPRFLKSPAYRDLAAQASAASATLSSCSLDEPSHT
Target sequence (P09471 whole entry, looked up): as the sequence (P09471 whole entry, looked up) above
GSH fluor = GSH bead compound fluorescence profile. GSH beads flow cytometry, compound fluorescence 488/530 nm; hits give high values. fluorescence (KMESF) at 10 µM. 190,000 compounds, 0.25% hits; in the data active = fluorescence above about 89;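 also: glutathione beads carrying GST-tagged Bcl family fusion proteins plus one bare bead set; values are compound well signal with DMSO vehicle wells as background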
RGS4-Gao HTS = regulators of human RGS4-Galphao interaction | 1,600 compounds, 99% hits | AID 1504 | shares compounds with RGS16-Gao | RGS4–Galpha-o binding response, % at 10 µM | multiplexed bead flow cytometry, RGS–Galpha-o binding;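 also: fluorescently labeled Galpha-o bound to GDP with aluminium fluoride binding biotinylated RGS beads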
Biotin-avidin = counter-screen: compounds disrupting biotin binding to avidin beads | shares compounds with RGS16-Gao | streptavidin beads, fluorescein-biotin binding, flow cytometry | inhibition, % at 10 µM | 1,700 tested, under 10 active | AID 1783;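 active = inhibition above 50%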;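 also: median green fluorescence of gated singlet beads compared with DMSO control wells; 0% = DMSO wells and 100% = complete loss of bead fluorescence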
RGS8-Gao single = RGS8-Galphao interaction regulation, single point confirmation | shares compounds with RGS16-Gao | bead-based flow cytometry RGS8-Galphao binding, fluorescence; actives lie on both sides | binding response (% of control), % at 10 µM | 1,700 compounds, 3% hits | AID 1836; in the data active = binding response below about 72% or above about 130%; inactive = in between;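 also: Galphao activated as GDP AlF4 complex before binding bead RGS8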
RGS7-Gao single = confirmation of regulators of human RGS7-Galphao interaction; shares compounds with RGS16-Gao; bead-based flow cytometry RGS7-Galphao binding; actives lie on both sides; response (percent of control binding), % at 10 µM; 1,700 compounds, 7.8% hits; in the data active = response below about 75% or above about 130%; inactive = in between;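 also: fluorescent Galphao activated with GDP and aluminum fluoride binding bead-coupled RGS7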
RGS16-Gao single = confirmation of regulators of human RGS16-Galphao interaction. shares compounds with RGS16-Gao. bead-based flow cytometry, RGS16-Galphao binding; actives lie on both sides. response (% of control binding), % at 10 µM. 1,700 compounds, 4% hits; in the data active = response below about 74% or above about 130%; inactive = in between;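 also: Galphao activated as the GDP aluminium fluoride complex binding bead-coupled RGS16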
RGS4-Gao single = confirmation of regulators of human RGS4-Galphao interaction. shares compounds with RGS16-Gao. AID 1840. RGS4-Galphao binding, multiplexed bead flow cytometry; actives lie on both sides. binding response (% of control), % at 10 µM. 1,700 compounds, 4% hits; in the data active = binding response below about 74% or above about 130%; inactive = in between
RGS19-Gao single = RGS19-Galphao interaction regulation, single point confirmation. shares compounds with RGS16-Gao. response (percent of control binding), % at 10 µM. 1,700 compounds, 5% hits. AID 1841. bead-based flow cytometry RGS19-Galphao binding; actives lie on both sides; in the data active = response below about 50% or above about 160%; inactive = in between;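 also: 100% = no compound control and 0% = blank background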
Starred values were filed as active, the others as inactive; [ ] = remark or other dose. Sampled rows, rich in hits. Any-hit rate of the full collection: about 1.2%. Unless noted, no rule for the calls is given here.

Screening Cn1cc(Br)c(-c2cccc(NC(=O)CCC(=O)O)c2)n1 returned RGS8-Gao 99, RGS4-Gao reg 98, RGS7-Gao inconclusive, Avidin bead fluor 5 and RGS16-Gao 101.
For Cc1ccc(-c2cc(C(=O)N3CCCc4ccccc43)c3ccccc3n2)cc1 the results were RGS8-Gao 101, RGS4-Gao reg 101, RGS7-Gao 101, Avidin bead fluor 11, RGS16-Gao 101 and GSH fluor 17.
Screening CC(=O)/C(=N/Nc1ccccc1)Sc1nnc(C(O)c2ccccc2)n1-c1ccccc1 (configuration not stated) returned RGS8-Gao 85, RGS4-Gao reg 99, RGS7-Gao 96, Avidin bead fluor 8, RGS16-Gao 18*, GSH fluor 15, RGS4-Gao HTS 99*, Biotin-avidin 0, RGS8-Gao single 95, RGS7-Gao single 105, RGS16-Gao single 99, RGS4-Gao single 101 and RGS19-Gao single 106.
O=C(Nc1cccc(Cl)c1)Nc1nnc(CC2=CCCCC2)s1 was read as RGS8-Gao 93, RGS4-Gao reg 90, RGS7-Gao 91, Avidin bead fluor 15, RGS16-Gao 93 and GSH fluor 17.
`Cc1cccc2nc3c(nc12)-c1ccccc1C3=O` gave RGS8-Gao 100, RGS4-Gao reg 101, RGS7-Gao inconclusive, Avidin bead fluor 10 and RGS16-Gao 97.
Screening O=C(CSc1nn(-c2ccc(F)cc2)c(=S)s1)NC(=O)NCc1ccco1 returned RGS8-Gao 76, RGS4-Gao reg 74, RGS7-Gao 88, Avidin bead fluor 2, RGS16-Gao 19*, GSH fluor 19, RGS4-Gao HTS 74*, Biotin-avidin 0, RGS8-Gao single 110, RGS7-Gao single 105, RGS16-Gao single 106, RGS4-Gao single 103 and RGS19-Gao single 96.
Screening N=c1sccn1CC(=O)Nc1ccc(Cl)cc1[N+](=O)[O-] returned RGS8-Gao 100, RGS4-Gao reg 101, RGS7-Gao inconclusive, Avidin bead fluor 7 and RGS16-Gao 97.
For COc1ccc(Br)cc1-c1nc(CCl)cs1 the results were RGS8-Gao 106, RGS4-Gao reg 104, RGS7-Gao 108, Avidin bead fluor 9, RGS16-Gao 107 and GSH fluor 15.
Screening COc1ccc(NC(=S)Nc2ccc(OCc3ccccc3)cc2)c(OC)c1 returned RGS8-Gao 117, RGS4-Gao reg 140, RGS7-Gao 165*[activator], Avidin bead fluor 11, RGS16-Gao 37, GSH fluor 18, RGS4-Gao HTS 140*, Biotin-avidin 1, RGS8-Gao single 103, RGS7-Gao single 103, RGS16-Gao single 102, RGS4-Gao single 101 and RGS19-Gao single 105.
For Cc1ccc(NCc2n[nH]c(=S)n2Cc2ccccc2)cc1Cl the results were RGS8-Gao 98, RGS4-Gao reg 111, RGS7-Gao 167*[activator], Avidin bead fluor 65*, RGS16-Gao 103, GSH fluor 11, RGS4-Gao HTS 111*, Biotin-avidin 1, RGS8-Gao single 101, RGS7-Gao single 110, RGS16-Gao single 100, RGS4-Gao single 102 and RGS19-Gao single 106.
`O=C1C(=Cc2ccc(Br)o2)C(=O)c2ccccc21` gave RGS8-Gao 32*, RGS4-Gao reg 53, RGS7-Gao 1.6*, Avidin bead fluor -6, RGS16-Gao 8.3*, GSH fluor 8 and RGS4-Gao HTS 53*.
O=C(Nc1ccc(C(=O)O)cc1)Nc1cccc([N+](=O)[O-])c1 was read as RGS8-Gao 150*[activator], RGS4-Gao reg 122, RGS7-Gao 121, Avidin bead fluor 15, RGS16-Gao 660, GSH fluor 8, RGS4-Gao HTS 122*, Biotin-avidin 2, RGS8-Gao single 100, RGS7-Gao single 102, RGS16-Gao single 101, RGS4-Gao single 101 and RGS19-Gao single 94.
COc1ccc(CNC(=O)CSCc2cccc(Cl)c2)cc1 was read as RGS8-Gao 100, RGS4-Gao reg 101, RGS7-Gao 97, Avidin bead fluor 15, RGS16-Gao 101 and GSH fluor 15.
Screening COc1ccc2c(CC(=O)OCC(=O)c3ccc(F)cc3)coc2c1 returned RGS8-Gao 99, RGS4-Gao reg 113, RGS7-Gao 181*[activator], Avidin bead fluor 102*, RGS16-Gao 105, GSH fluor 29, RGS4-Gao HTS 113*, Biotin-avidin -1, RGS8-Gao single 102, RGS7-Gao single 103, RGS16-Gao single 102, RGS4-Gao single 105 and RGS19-Gao single 121.
For CCOCCN(C(=O)c1ccccc1Cl)c1cccc(C)c1C the results were RGS8-Gao 102, RGS4-Gao reg 165*[activator], RGS7-Gao inconclusive, Avidin bead fluor 85*, RGS16-Gao 153, Biotin-avidin 0, RGS8-Gao single 100, RGS7-Gao single 99, RGS16-Gao single 99, RGS4-Gao single 98 and RGS19-Gao single 88.

Screens from PubChem.
